# Reference: the supplement of paper PMC12282887
# ± gives the standard deviation of the averaged measurements.
# Tests used:
# Assay in all cases: promoter activity interaction Z-score (Lux/OD deviation from empty-vector control); higher = stronger promoter induction by the compound
# [1] = system: E. coli BW25113 acrABp lux reporter
# In short: (§1)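 E. coli BW25113 (wild type or marA, soxS or rob deletion) carrying low-copy luxCDABE promoter reporters grew in 40 µl LB Lennox in 384-well plates at 37°C. Each compound was tested at four 1:2 dilutions in biological duplicates. OD600 and luminescence were read every 30 min for 12 h. Areas were taken over 0–8 h (wild type) or 1–9 h (mutants), and wells below 10% of median growth area were removed. The score is the Z-transformed residual of growth-normalised luminescence fitted against the empty-vector control.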
# [2] = system: E. coli BW25113 marRABp lux reporter
# In short: as §1
# [3] = system: E. coli BW25113 micFp lux reporter
# In short: as §1
# [4] = system: E. coli BW25113 ompFp lux reporter
# In short: as §1
# [5] = system: E. coli BW25113 robp lux reporter
# In short: as §1
# [6] = system: E. coli BW25113 soxSp lux reporter
# In short: as §1
# [7] = system: E. coli BW25113 tolCp lux reporter
# In short: as §1
# [8] = 0.25 µg/ml, genetic background: wild type
# [9] = 0.25 µg/ml, genetic background: ΔmarA
# [10] = 0.25 µg/ml, genetic background: Δrob
# [11] = 0.25 µg/ml, genetic background: ΔsoxS
# [12] = 0.5 µg/ml, genetic background: wild type
# [13] = 0.5 µg/ml, genetic background: ΔmarA
# [14] = 0.5 µg/ml, genetic background: Δrob
# [15] = 0.5 µg/ml, genetic background: ΔsoxS
# [16] = 1 µg/ml, genetic background: wild type
# [17] = 1 µg/ml, genetic background: ΔmarA
# [18] = 1 µg/ml, genetic background: Δrob
# [19] = 1 µg/ml, genetic background: ΔsoxS
# [20] = 2 µg/ml, genetic background: wild type
# [21] = 2 µg/ml, genetic background: ΔmarA
# [22] = 2 µg/ml, genetic background: Δrob
# [23] = 2 µg/ml, genetic background: ΔsoxS
structure (smiles),measurement,setting,value
C/C(=C\C(=O)OCCCCCCCCC(=O)O)C[C@@H]1OC[C@H](C[C@@H]2O[C@H]2[C@@H](C)[C@H](C)O)[C@@H](O)[C@H]1O [Pseudomonic acid],promoter activity interaction Z-score,[1]; [8],-0.112 ± 0.0017
same,promoter activity interaction Z-score,[1]; [9],0.206 ± 0.33
same,promoter activity interaction Z-score,[1]; [10],0.0305 ± 0.27
same,promoter activity interaction Z-score,[1]; [11],-0.332 ± 0.5
same,promoter activity interaction Z-score,[1]; [12],-0.272 ± 0.0069
same,promoter activity interaction Z-score,[1]; [13],0.456 ± 0.14
same,promoter activity interaction Z-score,[1]; [14],-0.0699 ± 0.0047
same,promoter activity interaction Z-score,[1]; [15],-0.0985 ± 0.042
same,promoter activity interaction Z-score,[1]; [16],-0.204 ± 0.26
same,promoter activity interaction Z-score,[1]; [17],0.378 ± 0.38
same,promoter activity interaction Z-score,[1]; [18],-0.109 ± 0.35
same,promoter activity interaction Z-score,[1]; [19],0.483 ± 0.38
same,promoter activity interaction Z-score,[1]; [20],-0.0697 ± 0.066
same,promoter activity interaction Z-score,[1]; [21],-0.0876 ± 0.43
same,promoter activity interaction Z-score,[1]; [22],0.431 ± 0.61
same,promoter activity interaction Z-score,[1]; [23],-0.262 ± 0.13
same,promoter activity interaction Z-score,[2]; [8],0.11 ± 0.42
same,promoter activity interaction Z-score,[2]; [9],-0.235 ± 0.012
same,promoter activity interaction Z-score,[2]; [10],-0.0762 ± 0.015
same,promoter activity interaction Z-score,[2]; [11],0.0844 ± 0.02
same,promoter activity interaction Z-score,[2]; [12],-0.132 ± 0.23
same,promoter activity interaction Z-score,[2]; [13],0.0957 ± 0.22
same,promoter activity interaction Z-score,[2]; [14],-0.00927 ± 0.019
same,promoter activity interaction Z-score,[2]; [15],-0.0242 ± 0.093
same,promoter activity interaction Z-score,[2]; [16],-0.169 ± 0.093
same,promoter activity interaction Z-score,[2]; [17],-0.155 ± 0.7
same,promoter activity interaction Z-score,[2]; [18],-0.106 ± 0.21
same,promoter activity interaction Z-score,[2]; [19],-0.0673 ± 0.12
same,promoter activity interaction Z-score,[2]; [20],0.422 ± 0.28
same,promoter activity interaction Z-score,[2]; [21],0.511 ± 0.47
same,promoter activity interaction Z-score,[2]; [22],0.235 ± 0.31
same,promoter activity interaction Z-score,[2]; [23],0.341 ± 0.086
same,promoter activity interaction Z-score,[3]; [8],-0.00251 ± 0.014
same,promoter activity interaction Z-score,[3]; [9],-0.0765 ± 0.049
same,promoter activity interaction Z-score,[3]; [10],0.0594 ± 0.055
same,promoter activity interaction Z-score,[3]; [11],-0.253 ± 0.16
same,promoter activity interaction Z-score,[3]; [12],-0.108 ± 0.12
same,promoter activity interaction Z-score,[3]; [13],0.0535 ± 0.005
same,promoter activity interaction Z-score,[3]; [14],-0.0538 ± 0.014
same,promoter activity interaction Z-score,[3]; [15],0.11 ± 0.00091
same,promoter activity interaction Z-score,[3]; [16],-0.064 ± 0.06
same,promoter activity interaction Z-score,[3]; [17],-0.0233 ± 0.076
same,promoter activity interaction Z-score,[3]; [18],-0.144 ± 0.018
same,promoter activity interaction Z-score,[3]; [19],0.271 ± 0.095
same,promoter activity interaction Z-score,[3]; [20],-0.0515 ± 0.13
same,promoter activity interaction Z-score,[3]; [21],-0.351 ± 0.054
same,promoter activity interaction Z-score,[3]; [22],-0.275 ± 0.0059
same,promoter activity interaction Z-score,[3]; [23],-0.431 ± 0.085
same,promoter activity interaction Z-score,[4]; [8],0.431 ± 0.041
same,promoter activity interaction Z-score,[4]; [9],0.122 ± 0.59
same,promoter activity interaction Z-score,[4]; [10],0.647 ± 0.08
same,promoter activity interaction Z-score,[4]; [11],0.0332 ± 0.47
same,promoter activity interaction Z-score,[4]; [12],0.435 ± 0.061
same,promoter activity interaction Z-score,[4]; [13],0.376 ± 0.74
same,promoter activity interaction Z-score,[4]; [14],0.561 ± 0.78
same,promoter activity interaction Z-score,[4]; [15],0.388 ± 0.58
same,promoter activity interaction Z-score,[4]; [16],0.248 ± 0.034
same,promoter activity interaction Z-score,[4]; [17],0.569 ± 0.62
same,promoter activity interaction Z-score,[4]; [18],-0.0747 ± 0.3
same,promoter activity interaction Z-score,[4]; [19],0.938 ± 0.33
same,promoter activity interaction Z-score,[4]; [20],1.46 ± 0.058
same,promoter activity interaction Z-score,[4]; [21],1.34 ± 1.3
same,promoter activity interaction Z-score,[4]; [22],1.51 ± 0.36
same,promoter activity interaction Z-score,[4]; [23],1.34 ± 0.34
same,promoter activity interaction Z-score,[5]; [8],0.653 ± 0.041
same,promoter activity interaction Z-score,[5]; [9],0.421 ± 0.4
same,promoter activity interaction Z-score,[5]; [10],0.357 ± 0.37
same,promoter activity interaction Z-score,[5]; [11],0.316 ± 0.48
same,promoter activity interaction Z-score,[5]; [12],0.392 ± 0.59
same,promoter activity interaction Z-score,[5]; [13],0.85 ± 0.05
same,promoter activity interaction Z-score,[5]; [14],0.39 ± 0.34
same,promoter activity interaction Z-score,[5]; [15],0.257 ± 0.2
same,promoter activity interaction Z-score,[5]; [16],0.263 ± 0.2
same,promoter activity interaction Z-score,[5]; [17],0.154 ± 0.026
same,promoter activity interaction Z-score,[5]; [18],0.375 ± 0.08
same,promoter activity interaction Z-score,[5]; [19],0.843 ± 0.45
same,promoter activity interaction Z-score,[5]; [20],-0.842 ± 0.42
same,promoter activity interaction Z-score,[5]; [21],-1.15 ± 0.4
same,promoter activity interaction Z-score,[5]; [22],-1.28 ± 0.23
same,promoter activity interaction Z-score,[5]; [23],-1.41 ± 0.72
same,promoter activity interaction Z-score,[6]; [8],-0.0625 ± 0.032
same,promoter activity interaction Z-score,[6]; [9],-0.0981 ± 0.09
same,promoter activity interaction Z-score,[6]; [10],0.0456 ± 0.03
same,promoter activity interaction Z-score,[6]; [11],-0.226 ± 0.46
same,promoter activity interaction Z-score,[6]; [12],-0.257 ± 0.034
same,promoter activity interaction Z-score,[6]; [13],-0.0627 ± 0.0052
same,promoter activity interaction Z-score,[6]; [14],-0.182 ± 0.0097
same,promoter activity interaction Z-score,[6]; [15],-0.102 ± 0.24
same,promoter activity interaction Z-score,[6]; [16],-0.14 ± 0.14
same,promoter activity interaction Z-score,[6]; [17],-0.143 ± 0.15
same,promoter activity interaction Z-score,[6]; [18],-0.259 ± 0.033
same,promoter activity interaction Z-score,[6]; [19],0.137 ± 0.11
same,promoter activity interaction Z-score,[6]; [20],0.249 ± 0.064
same,promoter activity interaction Z-score,[6]; [21],0.277 ± 0.25
same,promoter activity interaction Z-score,[6]; [22],0.0902 ± 0.012
same,promoter activity interaction Z-score,[6]; [23],0.748 ± 0.0089
same,promoter activity interaction Z-score,[7]; [8],-0.891 ± 0.62
same,promoter activity interaction Z-score,[7]; [9],-0.0344 ± 0.2
same,promoter activity interaction Z-score,[7]; [10],-0.281 ± 0.4
same,promoter activity interaction Z-score,[7]; [11],-1.37 ± 0.18
same,promoter activity interaction Z-score,[7]; [12],-0.126 ± 0.82
same,promoter activity interaction Z-score,[7]; [13],0.395 ± 0.35
same,promoter activity interaction Z-score,[7]; [14],-0.919 ± 0.45
same,promoter activity interaction Z-score,[7]; [15],-0.306 ± 0.13
same,promoter activity interaction Z-score,[7]; [16],-0.0576 ± 0.9
same,promoter activity interaction Z-score,[7]; [17],0.349 ± 1.1
same,promoter activity interaction Z-score,[7]; [18],-0.441 ± 0.81
same,promoter activity interaction Z-score,[7]; [19],0.0561 ± 0.82
same,promoter activity interaction Z-score,[7]; [20],0.277 ± 0.14
same,promoter activity interaction Z-score,[7]; [21],-0.606 ± 0.55
same,promoter activity interaction Z-score,[7]; [22],0.432 ± 0.075
same,promoter activity interaction Z-score,[7]; [23],-1.08 ± 0.07
